# In the supplement of paper PMC11732987, “Enantioselective OTUD7B fragment discovery through chemoproteomics screening and high-throughput optimisation” (Communications Chemistry, 2025):
# A number with no mark means an inactive call.
# Assays:
# Experiment in all cases: log2 ratio of Biotin-Ahx-Ub-VS probe labelling (fragment/DMSO); higher = less target engagement (more negative = stronger competition), active = hit call of the paper (q ≤ 0.05, log2 ratio ≤ -1)
# Conditions in all cases: compound concentration: 200 uM; treatment time: 3 h
# USP9X = USP9X (UniProt Q93008)
# How it was run: (§1)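 Using Biotin-Ahx-Ub-VS at 0.5 µM final for 1 h, DUBs were labelled in HEK293T lysate (495 µg per sample) that had first been treated in triplicate with fragment at 200 µM or vehicle for 3 h. NeutrAvidin enrichment, LysC and trypsin digestion and diaPASEF LC-MS/MS followed. Spectronaut label-free quantities were global-median-normalised. Values are average log2 fragment/vehicle ratios by unpaired t-test, using proteins with ≥2 unique peptides.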
# UniProt O00487 = target: UniProt O00487
# How it was run: as §1
# UniProt O00507 = target: UniProt O00507
# How it was run: as §1
# UniProt P51784 = target: UniProt P51784
# How it was run: as §1
# UniProt Q5T2D3 = target: T1, UniProt Q5T2D3
# T1 sequence (whole entry): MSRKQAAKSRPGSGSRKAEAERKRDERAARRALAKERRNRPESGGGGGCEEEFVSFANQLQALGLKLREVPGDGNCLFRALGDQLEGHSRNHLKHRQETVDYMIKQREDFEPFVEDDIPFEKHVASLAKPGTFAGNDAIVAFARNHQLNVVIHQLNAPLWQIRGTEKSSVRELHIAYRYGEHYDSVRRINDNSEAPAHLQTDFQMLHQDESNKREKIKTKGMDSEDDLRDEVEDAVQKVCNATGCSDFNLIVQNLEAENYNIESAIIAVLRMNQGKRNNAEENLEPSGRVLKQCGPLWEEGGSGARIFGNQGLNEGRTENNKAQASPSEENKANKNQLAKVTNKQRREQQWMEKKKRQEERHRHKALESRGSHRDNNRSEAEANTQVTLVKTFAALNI
# How it was run: as §1
# UniProt Q8TE49 = target: T2, UniProt Q8TE49
# T2 sequence (whole entry): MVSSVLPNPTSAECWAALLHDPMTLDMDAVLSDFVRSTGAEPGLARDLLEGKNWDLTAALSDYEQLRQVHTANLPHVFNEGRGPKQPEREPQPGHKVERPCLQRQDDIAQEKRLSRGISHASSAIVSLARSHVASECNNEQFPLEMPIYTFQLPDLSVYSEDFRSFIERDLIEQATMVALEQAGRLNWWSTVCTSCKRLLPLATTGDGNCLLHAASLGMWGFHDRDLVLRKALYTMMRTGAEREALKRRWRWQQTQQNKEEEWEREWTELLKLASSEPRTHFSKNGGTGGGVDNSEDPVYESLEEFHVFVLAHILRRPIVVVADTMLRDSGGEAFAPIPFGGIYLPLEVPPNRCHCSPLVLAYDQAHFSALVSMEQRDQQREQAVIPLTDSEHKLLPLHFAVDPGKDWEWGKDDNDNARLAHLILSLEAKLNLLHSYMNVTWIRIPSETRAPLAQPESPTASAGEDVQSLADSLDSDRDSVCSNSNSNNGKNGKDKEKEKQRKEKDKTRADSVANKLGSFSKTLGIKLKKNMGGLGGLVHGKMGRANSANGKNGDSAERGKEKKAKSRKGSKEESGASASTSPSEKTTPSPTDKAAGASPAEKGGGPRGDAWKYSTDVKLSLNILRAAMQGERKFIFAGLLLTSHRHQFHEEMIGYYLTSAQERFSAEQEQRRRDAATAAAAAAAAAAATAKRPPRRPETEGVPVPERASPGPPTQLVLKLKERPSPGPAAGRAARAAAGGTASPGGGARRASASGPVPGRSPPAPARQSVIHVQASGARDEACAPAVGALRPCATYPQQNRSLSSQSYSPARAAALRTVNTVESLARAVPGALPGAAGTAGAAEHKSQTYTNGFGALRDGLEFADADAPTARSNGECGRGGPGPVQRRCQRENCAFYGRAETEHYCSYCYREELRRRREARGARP
# How it was run: as §1
# UniProt Q9P2H5 = target: T3, UniProt Q9P2H5
# T3 sequence (whole entry): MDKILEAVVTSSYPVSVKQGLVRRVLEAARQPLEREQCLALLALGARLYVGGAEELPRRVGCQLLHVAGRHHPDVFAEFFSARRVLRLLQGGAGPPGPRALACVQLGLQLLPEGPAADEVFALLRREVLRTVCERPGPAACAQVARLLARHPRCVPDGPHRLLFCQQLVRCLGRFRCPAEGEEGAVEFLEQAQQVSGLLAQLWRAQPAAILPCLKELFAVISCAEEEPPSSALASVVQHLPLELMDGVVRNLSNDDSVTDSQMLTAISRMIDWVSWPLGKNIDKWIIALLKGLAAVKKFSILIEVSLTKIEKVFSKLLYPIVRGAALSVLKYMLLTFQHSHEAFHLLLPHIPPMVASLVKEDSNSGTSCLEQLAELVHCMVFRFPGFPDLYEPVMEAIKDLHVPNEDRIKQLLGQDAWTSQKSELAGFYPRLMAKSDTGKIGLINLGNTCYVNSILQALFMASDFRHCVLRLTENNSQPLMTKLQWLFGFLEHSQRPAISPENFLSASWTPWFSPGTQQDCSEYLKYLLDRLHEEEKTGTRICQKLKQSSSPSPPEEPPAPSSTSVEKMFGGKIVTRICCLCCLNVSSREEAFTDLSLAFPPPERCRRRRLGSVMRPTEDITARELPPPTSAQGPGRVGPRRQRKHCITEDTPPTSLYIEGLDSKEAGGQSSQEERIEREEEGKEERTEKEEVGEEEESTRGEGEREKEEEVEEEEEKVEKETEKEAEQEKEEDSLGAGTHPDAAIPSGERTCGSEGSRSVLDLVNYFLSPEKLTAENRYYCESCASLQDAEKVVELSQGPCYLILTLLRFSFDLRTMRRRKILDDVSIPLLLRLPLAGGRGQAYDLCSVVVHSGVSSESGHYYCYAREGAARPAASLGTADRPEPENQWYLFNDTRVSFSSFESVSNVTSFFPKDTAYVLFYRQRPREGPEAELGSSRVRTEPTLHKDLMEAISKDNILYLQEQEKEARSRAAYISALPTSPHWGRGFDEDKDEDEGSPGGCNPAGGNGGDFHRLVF
# How it was run: as §1
# UniProt Q9UGI0 = target: T4, UniProt Q9UGI0
# T4 sequence (whole entry): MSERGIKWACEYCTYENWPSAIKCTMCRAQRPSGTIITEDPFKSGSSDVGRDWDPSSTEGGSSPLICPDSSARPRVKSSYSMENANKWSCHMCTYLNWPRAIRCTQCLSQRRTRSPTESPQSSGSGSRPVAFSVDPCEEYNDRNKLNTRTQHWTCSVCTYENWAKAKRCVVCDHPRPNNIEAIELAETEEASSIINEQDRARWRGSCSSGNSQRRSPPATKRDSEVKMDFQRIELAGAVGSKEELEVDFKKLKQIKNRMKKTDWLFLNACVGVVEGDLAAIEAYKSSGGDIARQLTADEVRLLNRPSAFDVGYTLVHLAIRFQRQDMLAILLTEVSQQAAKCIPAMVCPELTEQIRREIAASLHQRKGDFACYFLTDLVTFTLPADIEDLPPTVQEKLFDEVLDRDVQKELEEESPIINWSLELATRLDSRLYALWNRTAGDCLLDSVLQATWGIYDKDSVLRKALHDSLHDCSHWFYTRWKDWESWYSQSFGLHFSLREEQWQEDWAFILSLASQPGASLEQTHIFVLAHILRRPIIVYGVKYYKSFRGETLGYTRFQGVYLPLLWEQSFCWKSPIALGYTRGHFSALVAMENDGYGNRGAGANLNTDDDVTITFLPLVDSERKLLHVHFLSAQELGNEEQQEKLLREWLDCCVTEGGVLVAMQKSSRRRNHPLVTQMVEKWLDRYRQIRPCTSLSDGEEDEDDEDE
# How it was run: as §1
# YOD1 = target: T5, YOD1 (UniProt Q5VVQ6)
# T5 sequence (whole entry): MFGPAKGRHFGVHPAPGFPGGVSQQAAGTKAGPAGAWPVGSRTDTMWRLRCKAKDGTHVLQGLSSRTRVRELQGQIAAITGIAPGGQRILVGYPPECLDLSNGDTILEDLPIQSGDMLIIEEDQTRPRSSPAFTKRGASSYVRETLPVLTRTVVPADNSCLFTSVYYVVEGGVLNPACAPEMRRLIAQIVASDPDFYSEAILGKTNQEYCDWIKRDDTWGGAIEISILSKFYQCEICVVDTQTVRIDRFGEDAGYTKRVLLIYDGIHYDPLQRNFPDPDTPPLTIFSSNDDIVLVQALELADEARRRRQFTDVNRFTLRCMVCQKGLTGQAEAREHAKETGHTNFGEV
# How it was run: as §1
# UniProt P51784, sequence (P51784 whole entry): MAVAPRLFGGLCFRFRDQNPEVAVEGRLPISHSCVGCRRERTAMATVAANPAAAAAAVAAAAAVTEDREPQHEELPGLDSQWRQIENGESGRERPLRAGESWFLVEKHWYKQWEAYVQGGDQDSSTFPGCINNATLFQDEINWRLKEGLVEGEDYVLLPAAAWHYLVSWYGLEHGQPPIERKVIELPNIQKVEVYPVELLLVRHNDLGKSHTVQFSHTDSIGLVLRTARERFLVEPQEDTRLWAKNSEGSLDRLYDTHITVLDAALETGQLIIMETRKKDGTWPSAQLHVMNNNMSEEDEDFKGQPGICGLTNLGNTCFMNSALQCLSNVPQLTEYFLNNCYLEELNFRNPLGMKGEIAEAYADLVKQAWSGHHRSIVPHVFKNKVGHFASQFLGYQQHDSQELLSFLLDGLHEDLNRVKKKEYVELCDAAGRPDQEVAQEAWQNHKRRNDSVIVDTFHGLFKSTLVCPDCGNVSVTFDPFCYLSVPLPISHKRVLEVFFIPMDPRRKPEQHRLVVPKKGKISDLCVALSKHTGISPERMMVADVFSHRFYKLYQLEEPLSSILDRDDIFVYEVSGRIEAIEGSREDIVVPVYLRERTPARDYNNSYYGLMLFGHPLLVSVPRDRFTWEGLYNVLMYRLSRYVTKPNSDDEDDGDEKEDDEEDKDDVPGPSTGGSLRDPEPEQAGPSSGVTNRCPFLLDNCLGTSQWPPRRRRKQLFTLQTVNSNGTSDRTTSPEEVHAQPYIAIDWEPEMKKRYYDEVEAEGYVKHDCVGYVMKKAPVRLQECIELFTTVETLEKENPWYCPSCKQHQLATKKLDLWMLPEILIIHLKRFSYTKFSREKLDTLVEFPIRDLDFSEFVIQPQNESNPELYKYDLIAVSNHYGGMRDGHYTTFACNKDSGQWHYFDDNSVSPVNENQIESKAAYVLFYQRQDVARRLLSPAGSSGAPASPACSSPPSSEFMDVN
# UniProt O00487, sequence (O00487 whole entry): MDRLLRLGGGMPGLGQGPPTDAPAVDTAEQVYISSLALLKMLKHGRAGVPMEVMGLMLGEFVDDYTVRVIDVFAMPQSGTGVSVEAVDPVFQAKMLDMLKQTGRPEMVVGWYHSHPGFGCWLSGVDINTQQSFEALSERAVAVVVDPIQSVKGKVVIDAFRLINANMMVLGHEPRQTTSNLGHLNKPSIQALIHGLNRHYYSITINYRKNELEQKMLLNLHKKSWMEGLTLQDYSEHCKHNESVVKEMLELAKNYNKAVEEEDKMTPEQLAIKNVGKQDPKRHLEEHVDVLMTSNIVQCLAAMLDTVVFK
# UniProt O00507, sequence (O00507 whole entry): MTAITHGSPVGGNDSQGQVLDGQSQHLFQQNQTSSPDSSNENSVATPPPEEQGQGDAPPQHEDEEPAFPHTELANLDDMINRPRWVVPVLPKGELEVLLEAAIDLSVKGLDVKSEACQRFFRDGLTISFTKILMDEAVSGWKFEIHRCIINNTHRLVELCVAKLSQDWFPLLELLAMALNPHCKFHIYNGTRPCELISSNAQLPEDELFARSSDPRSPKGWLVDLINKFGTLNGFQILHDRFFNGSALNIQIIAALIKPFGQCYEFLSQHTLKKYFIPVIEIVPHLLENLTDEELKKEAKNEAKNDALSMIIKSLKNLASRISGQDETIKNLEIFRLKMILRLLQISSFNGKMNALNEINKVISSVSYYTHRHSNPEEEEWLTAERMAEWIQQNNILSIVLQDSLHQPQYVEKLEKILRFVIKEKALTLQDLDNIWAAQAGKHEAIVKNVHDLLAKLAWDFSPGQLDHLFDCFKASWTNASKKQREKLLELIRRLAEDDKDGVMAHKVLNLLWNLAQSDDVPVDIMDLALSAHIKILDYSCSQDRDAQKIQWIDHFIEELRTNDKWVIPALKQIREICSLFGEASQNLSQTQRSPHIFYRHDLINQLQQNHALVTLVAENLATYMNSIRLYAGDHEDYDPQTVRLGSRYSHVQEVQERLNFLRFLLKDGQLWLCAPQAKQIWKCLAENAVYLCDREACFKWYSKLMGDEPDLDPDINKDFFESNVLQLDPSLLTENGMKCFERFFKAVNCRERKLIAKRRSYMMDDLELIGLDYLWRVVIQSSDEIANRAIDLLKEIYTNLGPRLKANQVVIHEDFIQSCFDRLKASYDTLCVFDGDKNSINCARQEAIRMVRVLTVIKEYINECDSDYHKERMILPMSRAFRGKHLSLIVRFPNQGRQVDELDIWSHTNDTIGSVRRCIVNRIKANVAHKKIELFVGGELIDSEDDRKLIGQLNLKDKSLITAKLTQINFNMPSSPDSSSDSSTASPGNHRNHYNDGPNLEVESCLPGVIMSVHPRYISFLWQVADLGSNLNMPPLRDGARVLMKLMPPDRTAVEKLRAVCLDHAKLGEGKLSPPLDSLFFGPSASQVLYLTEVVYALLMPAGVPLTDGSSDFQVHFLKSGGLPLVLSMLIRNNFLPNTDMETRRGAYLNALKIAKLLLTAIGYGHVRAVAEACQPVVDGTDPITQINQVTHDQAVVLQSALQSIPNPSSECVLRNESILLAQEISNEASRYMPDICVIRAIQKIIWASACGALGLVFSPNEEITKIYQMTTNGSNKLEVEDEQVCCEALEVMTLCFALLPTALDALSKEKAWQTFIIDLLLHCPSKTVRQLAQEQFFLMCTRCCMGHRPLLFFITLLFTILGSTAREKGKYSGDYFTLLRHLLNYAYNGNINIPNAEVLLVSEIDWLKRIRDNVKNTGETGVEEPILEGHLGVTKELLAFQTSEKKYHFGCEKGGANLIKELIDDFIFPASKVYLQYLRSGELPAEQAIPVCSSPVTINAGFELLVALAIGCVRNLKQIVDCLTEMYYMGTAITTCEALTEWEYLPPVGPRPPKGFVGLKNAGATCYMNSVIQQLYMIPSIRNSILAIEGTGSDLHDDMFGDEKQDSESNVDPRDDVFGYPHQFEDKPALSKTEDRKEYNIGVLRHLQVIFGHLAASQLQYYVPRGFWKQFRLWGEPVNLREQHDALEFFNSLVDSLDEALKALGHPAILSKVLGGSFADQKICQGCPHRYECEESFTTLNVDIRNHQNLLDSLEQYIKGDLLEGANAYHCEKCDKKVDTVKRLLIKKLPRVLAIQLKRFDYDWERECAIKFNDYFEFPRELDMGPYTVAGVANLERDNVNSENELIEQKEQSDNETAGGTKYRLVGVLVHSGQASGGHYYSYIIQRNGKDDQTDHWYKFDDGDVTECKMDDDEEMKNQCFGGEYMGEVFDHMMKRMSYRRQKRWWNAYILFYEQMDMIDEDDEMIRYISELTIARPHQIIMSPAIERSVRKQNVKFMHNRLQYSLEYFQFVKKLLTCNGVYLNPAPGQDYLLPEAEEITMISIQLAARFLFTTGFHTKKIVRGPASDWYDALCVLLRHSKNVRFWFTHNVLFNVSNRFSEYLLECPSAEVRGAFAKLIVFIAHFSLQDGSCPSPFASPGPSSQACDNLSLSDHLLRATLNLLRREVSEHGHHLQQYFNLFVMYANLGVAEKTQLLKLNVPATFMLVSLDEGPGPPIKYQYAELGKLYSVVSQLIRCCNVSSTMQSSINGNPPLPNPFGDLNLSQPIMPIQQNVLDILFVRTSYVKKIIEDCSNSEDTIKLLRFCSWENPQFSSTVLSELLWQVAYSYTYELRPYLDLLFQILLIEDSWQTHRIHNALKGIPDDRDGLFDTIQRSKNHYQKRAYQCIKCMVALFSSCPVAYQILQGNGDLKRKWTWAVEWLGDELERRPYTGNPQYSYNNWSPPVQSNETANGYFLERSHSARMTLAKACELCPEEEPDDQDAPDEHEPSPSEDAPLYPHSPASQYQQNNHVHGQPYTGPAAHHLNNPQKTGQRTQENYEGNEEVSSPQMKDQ
structure (smiles),measurement,setting,value
Cc1conc1C1CN(C(=O)CCl)C1,log2 ratio of Biotin-Ahx-Ub-VS probe labelling,USP9X,-0.803
same,log2 ratio of Biotin-Ahx-Ub-VS probe labelling,UniProt O00487,-0.115
same,log2 ratio of Biotin-Ahx-Ub-VS probe labelling,UniProt O00507,-0.553
same,log2 ratio of Biotin-Ahx-Ub-VS probe labelling,UniProt P51784,-0.677
same,log2 ratio of Biotin-Ahx-Ub-VS probe labelling,UniProt Q5T2D3,-0.923
same,log2 ratio of Biotin-Ahx-Ub-VS probe labelling,UniProt Q8TE49,-1.71 (active)
same,log2 ratio of Biotin-Ahx-Ub-VS probe labelling,UniProt Q9P2H5,-0.584
same,log2 ratio of Biotin-Ahx-Ub-VS probe labelling,UniProt Q9UGI0,-0.885
same,log2 ratio of Biotin-Ahx-Ub-VS probe labelling,YOD1,-1.1 (active)
